Compound activity from PubChem BioAssay.
An excerpt weighted towards active compounds, which were near 3.7% of everything screened.
BoNT-F LC inh: BoNT/F light chain protease inhibitors, primary screen, biochemical, flow cytometry, MLPCN library | inhibition, % at 10 µM | Multiplex microsphere protease cleavage assay | 0.22% of 360,000 active | AID 588497, 2011 | Botulinum neurotoxin type F light chain protease (Clostridium botulinum); in the data active = inhibition above about 35%, passing the limit was not always enough; inconclusive = no clear call, values can overlap the other calls; also: plate controls were buffer without enzyme for full effect and enzyme alone for no effect
Autofluor counter: counter-screen for toxin protease inhibitors: compound fluorescence; fluorescence intensity (test concentration not listed); compound autofluorescence counterscreen, microsphere flow cytometry; active compounds read high; 3.1% of 360,000 active; in the data active = fluorescence intensity above about 16000; inconclusive = no clear call, values can overlap the other calls
MazF activator: activators of E. coli MazEF toxin-antitoxin RNase, primary screen, biochemical, fluorescence, uHTS. Endoribonuclease toxin MazF (Escherichia coli (strain K12)), P0AE70. FAM/BHQ RNA-DNA oligo cleavage fluorescence, 5 h. activation, % at 20 µM. 0.32% of 350,000 active. AID 504720, 2011; in the data active = activation above about 50%
Target sequence (P0AE70 whole entry, looked up): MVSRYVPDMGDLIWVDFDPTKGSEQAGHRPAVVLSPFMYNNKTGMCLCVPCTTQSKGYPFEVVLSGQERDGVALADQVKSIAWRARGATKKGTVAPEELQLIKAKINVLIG
BoNT A protease: BoNT/A light chain protease inhibitors, primary screen, biochemical, flow cytometry, MLPCN library; Botulinum neurotoxin type A light chain protease (Clostridium botulinum A str. ATCC 3502); multiplex microsphere protease substrate cleavage; 0.17% of 360,000 active; inhibition, % at 10 µM; AID 588499, 2011; also: plate controls were buffer without enzyme for full effect and enzyme alone for no effect
Anthrax LF prot: Bacillus anthracis LF protease inhibitors, primary screen, biochemical, multiplex microsphere, MLPCN library. Lethal factor (Bacillus anthracis), P15917. multiplex microsphere protease cleavage assay. inhibition, % at 10 µM. 0.12% of 360,000 active. AID 588501, 2011; also: plate controls were buffer without enzyme for full effect and enzyme alone for no effect
* = called active by the depositor; ? = inconclusive; . = no result shown. Rule as the data show it, unless noted: active = inhibition above about 30%; inconclusive = no clear call, values can overlap the other calls; inactive = below that.

SMILES	BoNT-F LC inh	Autofluor counter	MazF activator	BoNT A protease	Anthrax LF prot
COc1ccccc1-c1c(C)nn2c(N)c(-c3ccccc3)cnc12	19	4105	6	1	-1
CNS(=O)(=O)c1cccc(C(=O)NCC(c2cccs2)N(C)C)c1 (stereo unspecified)	3	22234*	-3	2	-8
CCn1c(SCC(=O)c2ccc(O)c(O)c2)nnc1-c1ccc(C)cc1	-1	2923	4	0	-2
COc1ccc(-c2noc(C3CCCN(C(=O)c4ccccc4)C3)n2)cc1 (stereo unspecified)	-2	4105	1	-1	-3
CCCCCCN1C[C@H](O)[C@@H](n2cc(COC(=O)c3ccccc3)nn2)C[C@@H]1c1ccc(Cl)cc1	-2	3076	-7	0	-5
O=C(NCc1ccc(Cl)cc1)C1C2C=CC3(CN(Cc4cccnc4)C(=O)C13)O2 (stereo unspecified)	-10	25239*	4	-6	-3
Cc1cccc(NC(=O)/C=C/c2cccs2)n1	-3	21452*	-2	-2	-1
COc1ccccc1C(=O)N/C(N)=N/c1nc2ccccc2o1	-2	4231	61*	0	-2
COc1ccc(Br)cc1C(=O)Nc1ccccc1-c1ccccc1	-15	28074*	-1	-15	-3
CCOC(=O)c1c(NC(=O)C(C)Sc2cccc[n+]2[O-])sc2c1CCN(Cc1ccccc1)C2 (stereo unspecified)	12	8502	-48	45*	8
CCN(CC)S(=O)(=O)c1cccc(NC(=O)C(=O)c2c(-c3ccccc3)cc3ccccn23)c1	-12	9940	-2	-1	-8
O=C(Nc1cc2c(cc1C(=O)O)OCCCO2)c1ccc(F)cc1F	2	3851	10	-3	-2
CCCCC(=O)Nc1c(O)c2ccccc2[nH]c1=O	-1	21304*	3	-2	0
Cc1ccc(C(=O)Oc2cc(N)n(S(=O)(=O)c3ccc(F)cc3)n2)cc1	1	6008	68*	1	-1
Cc1cccc(C)c1N1C(=O)C2ON(c3ccccc3)C(c3ccncc3)C2C1=O (stereo unspecified)	-4	22531*	-4	?	0
CCOc1ccccc1NC(=S)N1CCC(c2nc3ccccc3o2)CC1	-1	2158	1	0	-1
Cc1[nH]c2ccccc2c1/C=C/c1nc2ccccc2c(=O)n1-c1ccc([N+](=O)[O-])cc1	6	2518	589*	2	-2
CC1=NN(c2ccc(C(=O)OC(C)C)cc2)C(=O)/C1=C\C=C\c1ccco1	-2	19581*	-9	2	-5
CCOc1cc(C(=O)NCc2ccc(-c3nc4ccccc4o3)cc2)cc(OCC)c1OCC	-4	16439*	-11	-1	-5
COc1ccc(NC(=O)C2=C(C)NC(=O)NC2c2cccc(OC)c2OC)c(OC)c1 (stereo unspecified)	0	20365*	-8	?	3
O=S(=O)(Nc1cccc(F)c1)c1ccc(S(=O)(=O)N2CCOCC2)cc1	3	2905	-2	0	0
COc1ccc(C(CC(=O)O)NC(=O)c2cccs2)cc1 (stereo unspecified)	-6	16500*	-2	-2	-7
CC(C)(C)Nc1nc(C(N)=O)nc(N2CCOCC2)n1	-5	24325*	0	-2	-4
O=C(O)CC1Cc2ccccc2C1C(=O)O (stereo unspecified)	7	4488	3	-1	-3
O=C1CC(N2CCC(c3nc4ccccc4[nH]3)CC2)C(=O)N1c1ccccc1F (stereo unspecified)	3	2065	9	0	-2
SMILES	BoNT-F LC inh	Autofluor counter	MazF activator	BoNT A protease	Anthrax LF prot
COc1ccc(Cl)cc1NC(=O)NC(C)c1ccncc1 (stereo unspecified)	-4	17204*	-1	-2	0
COc1ccc(S(=O)(=O)NCCCCCC(=O)NCCCN2CCOCC2)cc1	2	20933*	-7	3	-2
O=C(O)c1ccccc1Nc1ccccc1C(=O)O	-7	17128*	-14	?	-2
O=CN(Cc1ccco1)C1(C(=O)NC2CCCCC2)CCCCC1	0	22071*	1	?	-5
Cc1ccc(-c2nc3c(c(=O)c4ccccc4n3C)c(=O)n2-c2ccc(F)cc2)cc1	?	5145	8	?	-3
Cn1ccnc1SCC(=O)c1cccc(C(F)(F)F)c1	0	5870	0	0	0
CCN(CC)c1ccc(C=Nc2ccc(C)cc2)c(O)c1	11	4258	2	28	24
CS(=O)(=O)N(CC(=O)O)c1ccc(Oc2ccccc2)cc1	0	20680*	7	0	-4
Cc1nc2nc(C)c(CCC(=O)NCc3ccc4c(c3)OCO4)c(C)n2n1	-10	17817*	-2	?	-3
O=C(CCCc1ccccc1)Nc1ccc(Br)cc1F	-26	3547	1	-1	32*
Cc1ccc2nc(C(Cl)(Cl)Cl)nc(N/N=C/c3ccncc3)c2c1	-15	3626	-9	-2	-4
O=C(Nc1ccc(CN2CCOCC2)cc1)c1ccc(Cl)cc1	-2	3466	-7	0	-13
O=C(c1cccs1)n1nc(-c2ccccc2)nc1NCc1ccc(F)cc1	-6	25264*	-4	?	-3
COCCOC(=O)c1c(C)oc2ccc(OC(=O)c3cccs3)cc12	2	22293*	3	2	3
COc1ccc(N/C(N)=N/c2nc(CSc3ccc(Cl)cc3)cc(=O)[nH]2)cc1	-2	10842	-44	0	-1
Nn1c(SCC(=O)Nc2ccc3c(c2)OCCO3)nnc1-c1ccccn1	-12	2792	-1	-2	0
Cc1ccc(CN(C(=O)c2ccc(Cl)c([N+](=O)[O-])c2)C2CCS(=O)(=O)C2)o1 (stereo unspecified)	-2	6713	7	-3	-2
Cc1ccccc1OCC(=O)N/N=C1\CCOc2c(C)cccc21	0	20512*	39	-1	0
COc1ccc(-c2nn(-c3ccccc3)cc2/C=C2/SC(=S)N(CCC(=O)O)C2=O)c(C)c1	-13	2885	-56	0	37*
CC(=O)c1ccc(-n2nnnc2SCC(=O)N2CCc3ccccc3C2)cc1	-4	2833	6	-1	-2
NS(=O)(=O)c1ccc(CCNc2nc(CN3CCCCC3)nc3sc4c(c23)CCC4)cc1	-4	21682*	5	-3	-2
Cc1ccc(-n2c(N)c(C(=O)NCc3ccco3)sc2=S)cc1	3	2957	-6	-1	-6
Clc1nc2nc3n(c2nc1Cl)CCC3	?	4065	18	0	-7
O=c1cc(-c2ccccc2)[nH]c2[nH]n(-c3ccccc3)c(=O)c12	-3	17478*	9	-2	0
COc1cc(/C=N/NC(=O)c2sc3nc(C)cc(C)c3c2N)ccc1O	-54	5260	14	-10	-24
CC(=O)NC(Cc1ccccc1)C(=O)NC1CCN(C(=O)c2ccc([N+](=O)[O-])cc2)CC1 (stereo unspecified)	-4	2477	0	0	0
COc1cc2[nH]c3c(=O)n(N)c(=O)[nH]c3c2cc1OC	-2	3664	13	-1	5
